Reference: ChEMBL document CHEMBL1157539, “Thousands of chemical starting points for antimalarial lead identification” (Nature, 2010)
Whole data set: some 13,000 compounds, median “IFI” near 4, cut for the highest 2% near 17. The list comes from a sample in which the highest values are over-represented; it also holds similar structures and randomly drawn compounds.

Experiment: GSK_TCMDC: Inhibition Frequency Index (IFI). The number of non-kinase HTS assays where a compound showed > 50 % inhibition, expressed as a percentage of the number of such assays in which the compound was tested
Format: functional

Compound	IFI [%]
CCCN(CCC)C(=O)c1cc(C(=O)N[C@@H](Cc2ccccc2)[C@H](O)CNC(C)(C)c2cccc(OC)c2)cc(N2CCCCS2(=O)=O)c1	3.62
CN1CCN(c2ccc(Nc3nccc(-c4c(-c5cccc(NC(=O)c6c(F)cccc6F)c5)nn5ccccc45)n3)cc2)CC1	9.35
Cc1ccc(Nc2cc(C)nn2-c2nc(C)cc(O)n2)cc1	12.3
CC(C)(C)c1ccc(NC(=O)c2cccc(CN3CCCN(Cc4cccc(Cl)c4)CC3)c2)cc1	7.86
N#Cc1ccc(NC(=O)Nc2ccc(OC(F)(F)F)cc2)cc1	20.5
Cc1nc(C)c(-c2ccc(C(F)(F)F)cc2)c(O)c1Br	0
CCN(CC)c1ccc(C(c2ccc(N(CC)CC)cc2)c2ccc([N+](=O)[O-])cc2)cc1	4.35
Cc1[nH]c(C)c(-c2ccc(OCCCc3ccccn3)cc2)c(=O)c1Br	0
CN1CCc2cc(NS(=O)(=O)c3ccc(-c4ccc(Cl)cc4)cc3)c(OCCCN3CCCCC3)cc2CC1	18.6
COc1ccc2c(=NN=Cc3ccccc3Cl)cc(C)[nH]c2c1	3.65
O=C(NC(Nc1ccc([N+](=O)[O-])cc1)C(Cl)(Cl)Cl)c1cccc(Cl)c1 (stereo not given)	13.9
Cc1cc(NCCC(=O)NCCOc2ccccc2)nc(NCCOc2ccccc2)n1	4.88
OCCN1CCN(Cc2ccc(-c3ccc(-c4nc5cc(F)ccc5[nH]4)cc3)cc2)CC1	8.91
CCCCCCCc1c(C)nc2cc(OC)ccc2c1O	0
Cc1nc2ccc(-c3ccc(OC(F)(F)F)cc3)cc2c(O)c1C#N	1.82
O=C(Nc1ccc(CCNCc2ccccc2)cc1)Nc1ccc(OC(F)(F)F)cc1	0.72
Cc1c(N=O)cc(C(C)(C)C)c(O)c1C(=O)Nc1ccc([N+](=O)[O-])cc1Cl	25.2
Cc1ccccc1C(O)CNc1ccnc(Nc2cccc(C#N)c2)n1 (stereo not given)	7.69
CN(C)CCNc1ncnc2c1[nH]c1ccc(Cl)cc12	0
Cc1cc(N[C@@H](Cc2ccccc2)C(=O)NCCOc2ccccc2)nc(NCC2CCCCC2)n1	16.7

Compound	IFI [%]
O=S(=O)(Nc1cccc(CCN2CCCCC2CCN2CCCC2)c1)c1ccc(-c2ccccc2)cc1 (stereo not given)	14.5
O=C1CCCN1CCCNCc1ccc(-c2ccc(-c3nc4cc(C(F)(F)F)ccc4[nH]3)s2)cc1	6.67
CN(C)C(CNC(=O)c1cc(-c2ccncc2)c(-c2ccc(NC(=O)Nc3cccc(Cl)c3)cc2)o1)c1ccccc1 (stereo not given)	8.11
N=C(Nc1cccc(Cc2ccccc2)n1)Nc1ncccn1	17.2
O=c1cc(NCCCNCc2cn(S(=O)(=O)c3ccccc3)c3ccccc23)[nH]c2ccccc12	5.88
CC(C)C[C@H](NC(=O)c1cc2ccccc2s1)C(=O)N[C@H]1CCN(Cc2ccc(OCCCN(C)C)c(Cl)c2)C1	17.2
Cc1ccc2[nH]c(-c3cc(-c4cccc(C#N)c4)cnc3N)nc2c1	7.14
CCCOc1ccc(CCCON2C(N)=NC(N)=NC2(C)C)cc1	6.29
Nc1nccc2ccc(-c3ccc(Oc4ccccc4)cc3)cc12	20.7
Cc1ccc(C2(CN3CCC(NC(=O)c4n[nH]cc4Cl)CC3)CCCCC2)cc1	8.33
COc1cccc2c1CCN(CCN1CCC(NC(=O)c3ccc(-c4cccc(Cl)c4Cl)cc3)CC1)C2	7.63
O=C(Nc1ccc(Cl)cc1)Nc1cccc(-c2cccc(-c3nc4cc(C(F)(F)F)ccc4[nH]3)c2)c1	9
O=C(Nc1ccc(Cl)c(C(F)(F)F)c1)NC1CCN(CCCCCNC(=O)C2CC2c2ccc(Cl)c(Cl)c2)CC1 (stereo not given)	17.1
Cc1ccc(NC(=O)c2cc(S(=O)(=O)NC(C)(C)C)ccc2C)nc1	0
COc1cc(NCCCCCNc2cc(Cl)nc3ccccc23)nc2ccccc12	15.8
COc1ccc(CNCc2ccc(-c3ccc(-c4nc5cc(F)ccc5[nH]4)cc3)cc2)cc1	13.1
COc1ccc(Nc2nccc(-c3ccc4c(-c5ccsc5)cnc(N)c4c3)n2)cc1	2.13
Oc1ccc(CCNc2nc(NCc3ccccc3-c3cccc(Cl)c3)nc(N3CCNCC3)n2)cc1	15.4
C=CCOC(=O)N1CCC(CNCc2cccc(-c3ccc(-c4nc5ccccc5[nH]4)s3)c2)C1 (stereo not given)	6.73
CCCCOc1ccc(C(=O)C(CCC(CNC(C)(C)C)C(=O)c2ccc(OCCCC)cc2)CNC(C)(C)C)cc1 (stereo not given)	25.4

Compound	IFI [%]
CC(=O)Nc1cccc(Nc2nccc(Nc3ccc(Oc4ccccc4)cc3)n2)c1	4.96
COc1cc(CN/C(=N/c2ccc(-c3ccccc3)cc2)Nc2ccc(C#N)cc2O)cc(OC)c1	1.46
COc1ccc(Cn2c(Nc3cccc(C(F)(F)F)c3)nc3cc(C(=O)NCCCN(C)C)ccc32)cc1Cl	2.14
Cc1cccc2nc(-c3cccc(-c4ccc(NC(=O)C5CCCO5)cc4)c3)[nH]c12 (stereo not given)	5.31
CCCCN(C(=O)c1ccccc1C)c1nnc(-c2ccccc2C)s1	2.56
Nc1cc(/C=C/c2ccc([N+](=O)[O-])s2)nc2ccccc12	19.2
O=C(Nc1cccc(C(F)(F)F)c1)Nc1ccc(Cl)c(C(F)(F)F)c1	16.7
COc1ccc(-c2cccc(NC(=O)c3cccc(C#N)c3)c2)cc1CN1CCC(O)CC1	0
CCC(COCc1ccc(Cl)cc1)N(C)CCN(C)C(CC)COCc1ccc(Cl)cc1 (stereo not given)	19.6
N#Cc1cc(C(=O)c2cc(Cl)ccc2O)cn(-c2cccc(C(F)(F)F)c2)c1=O	7.44
CC(Cc1ccc(NC(=O)COc2ccc(CC(C)NCCc3cccc(Cl)c3)cc2)cc1)NCCc1cccc(Cl)c1 (stereo not given)	32.4
COc1cc(Cc2cnc(N)nc2N)cc(CC(C)O)c1O (stereo not given)	0
COc1ccc2ccccc2c1C=NN=c1cc(C)[nH]c2c(C)cccc12	1.48
Cc1[nH]c(C)c(-c2ccc(-c3ccc(Cl)cc3)cc2)c(=O)c1Cl	0.76
Cc1ccc(CNC(=O)[C@H](CCCN)Nc2cc(C)nc(NCC3CCCCC3)n2)cc1	4.88
CC(C)C[C@H](Nc1ccnc(NCC2CCCCC2)n1)C(=O)NCCOc1ccccc1	13
Cn1nccc1C(=O)NCCNCc1ccc(-c2ccc(-c3nc4cc(F)ccc4[nH]3)cc2)cc1	8.91
Cc1cccc2nc(-c3cccc(-c4cccc(CN5CCCC5CN)c4)c3)[nH]c12 (stereo not given)	4.95
CN(C)/C(=N/C(=N)Nc1ccc(Cl)cc1)NCCCCCCN/C(=N\C(=N)Nc1ccc(Cl)cc1)N(C)C	8.89
CCOC(=O)c1cccc(NC(=O)Nc2cccc(-c3ncc(OCCCN)c4c3nc(-c3nonc3N)n4CC)c2)c1	16.5
